Data taken from PubChem BioAssay (NCI).
Compounds without any hit were thinned out: in the full panel of roughly 83,000, 20% have a hit.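 For each line, cells grew in 96-well plates with the test compound present at a single concentration for 48 hours.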 A number with no mark means an inactive call. The source made the active and inactive calls. Rule for the calls: active = growth percent below 10; inactive = the rest.

What follows are molecules tested on LOX IMVI melanoma (assay: NCI-60 one-dose screen, 48 h (100 = growth as untreated, 0 = no growth, -100 = all killed)). Conditions: 10 µM unless noted.

In order of falling growth:
1. O=C1Nc2ccccc2/C1=C/c1cn(C(=O)c2ccc(Cl)cc2)c2ccccc12  100%
2. CC(C)Sc1nc(NNC(N)=S)c(C#N)c(-c2ccc(F)cc2)n1  98.6%
3. C#CCOc1nc(C)cc(C)c1C#N  97.4%
4. Cc1ccc(S(=O)(=O)NCC[C@@H]2C[C@H]2c2cc3ccccc3s2)cc1  96.7%
5. NC(=O)c1ccc[n+](Cc2ccc(Cl)cc2Cl)c1  95.8%
6. NC[C@H](O)c1ccc(O)c(O)c1  94.2%
7. COc1ccc(-c2csc(C3=C(O)CN(C(C)C)C3=N)n2)cc1OC  94.1%
8. Cc1nn(-c2ccccc2)c(Oc2ccc(Cl)cc2)c1/C=N\N=c1/sc2ccccc2n1C  93.3%
9. C=C(C)[C@@H]1CC[C@]2(C(=O)NC3CCCCC3)CC[C@]3(C)[C@H](CC[C@@H]4[C@@]5(C)CCC(=O)C(C)(C)[C@@H]5CC[C@]43C)[C@@H]12  92.2%
10. COc1ccc(NC(=O)CSc2nnc(-c3cc(-c4ccc(S(N)(=O)=O)cc4)nc4ccccc34)n2-c2ccccc2)cc1  90.3%
11. CC1(C)OC2C(CO[Si](C)(C)C(C)(C)C)OC(n3c(I)c(C#C[Si](C)(C)C)c(=O)[nH]c3=O)C2O1 (stereo not drawn)  86.6%
12. CCCCc1ccc(Nc2ccc(Nc3ccc(CCCC)cc3S(=O)(=O)O)c3c2C(=O)c2ccccc2C3=O)c(S(=O)(=O)O)c1  86.4%
13. N=C1CCC(=N)c2c1c(O)c1ccccc1c2O  81.9%
14. O=C(NC(Cc1nnc2n(Cc3ccccc3)c(=O)c3c4c(sc3n12)CCCC4)c1ccc(Cl)cc1)c1ccccc1 (stereo not drawn)  79.4%
15. CCCCCCCC/C=C\CCCCCCCCOc1ccccc1CC(=O)NCC[N+](C)(C)C  74.1%
16. N#Cc1c(-c2cccc(Cl)c2)cc(-c2cccc(Cl)c2)[nH]c1=O  72.3%
17. COc1ccc(C2C(c3nn[nH]n3)=C(N)Oc3c2ccc2ccccc32)cc1 (stereo not drawn)  63.5%
18. Cc1c(O)cc(-c2cnc(N/N=C\c3ccc(Cl)cc3)s2)c(O)c1C  62.2%
19. COc1ccc2occ(C3=C(c4c[nH]c5ccccc45)C(=O)N(O)C3=O)c2c1  58.4%
20. CCN1C(=O)N(CC)C2Nn3c(s/c(=C\c4cccc([N+](=O)[O-])c4)c3=O)=NC21 (stereo not drawn)  56.4%
21. COc1ccc(-c2[nH]c(=S)n(C(CC3(C)NCC(=O)N3n3c(-c4ccccc4)cc(C)nc3=S)c3ccc(OC)cc3)c(=O)c2Br)cc1 (stereo not drawn)  41.3%
22. COc1cc(/C=N/Nc2ncc(-c3cc4cc5c(cc4o3)OCO5)s2)cc(OC)c1OC  36.1%
23. COc1ccc(C2CC(c3cccc(OC)c3)=NN2C(=O)c2cc(OC)c(OC)c(OC)c2)cc1 (stereo not drawn)  35.5%
24. COC(=O)[C@]12CC[C@@H](C)[C@H](C)[C@@H]1C1=CC[C@@H]3[C@@]4(C)C(C=O)=C[C@@](C)(COC(C)=O)[C@@H]4C(=O)C[C@@]3(C)[C@]1(C)CC2  33.5%
25. N=c1sc(Cc2ccc(Cl)cc2)cn1CC(=O)c1ccc(F)cc1  33.2%
26. Cc1ccc(Cl)c(NS(=O)(=O)c2ccc(-c3cnc(C4CC4)o3)cc2)c1  33%
27. COc1cc(CCC[P+](c2ccccc2)(c2ccccc2)c2ccccc2)cc2c1OCO2  32%
28. O=C1/C(=C\c2cccnc2)SC(=S)N1CCc1ccc(O)cc1  17.4%
29. O=C(CCCCCCN1CC(=O)N2[C@@H](c3ccccc3Cl)c3[nH]c4ccccc4c3C[C@H]2C1=O)NO  14.7%

For `Cn1cc(-c2csc(-c3ccccc3)n2)c2cccnc21`, the growth was -54.3% [100 µM] (active).
`CCN1CCN(c2cc(C)nc(NCc3cc(Nc4ccnc5cc(Cl)ccc45)ccc3F)n2)CC1` was tested, and the growth was 8.07% (active).
With `Cc1cc(O)c(C2=NN(c3ccc(S(N)(=O)=O)cc3)C(c3ccccc3Cl)C2)cc1Cl` (stereo not drawn) the growth was -83.7% (active).
For `OC(c1cccc(-n2ccc(C(F)(F)F)n2)c1)c1cnccc1NC1CCCCCC1` (stereo not drawn), the growth was -91.4% (active).
In the case of `CCN(CC)CCn1nc2c3c(cccc3c1=O)-c1ccccc1-2`, the growth is reported as -3.44% (active).
In the case of `Fc1c[c-]c(-c2ccccn2)c(F)c1.[CH3-].[Pt+2].c1ccc(P(C[PH+](c2ccccc2)c2ccccc2)c2ccccc2)cc1`, the growth is reported as -92.9% (active).
With `N#C/C(=C/C=C/c1cccc(Cl)c1)S(=O)c1ccccc1` (stereo not drawn) the growth was -85.3% (active).
In the case of `Oc1c(CN2CCCC2)cc(COCc2ccc(Br)cc2)c2cccnc12`, the growth is reported as -14.1% (active).
With `CCc1c2c(nc3ccc(OC(=O)OCc4ccc(B5OC(C)(C)C(C)(C)O5)cc4)cc13)-c1cc3c(c(=O)n1C2)COC(=O)[C@]3(O)CC` the growth was -67.8% (active).
